{"source": "PubChem BioAssay AID463190", "about": "(Sanford-Burnham Center for Chemical Genomics, 2010)", "note": "Out of some 330,000 compounds screened, about 7,300 (2.2%) were called active. Many of the other results were omitted from the sample, so actives are more common in it than they were. Unmarked numbers belong to inactive results.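 Rule for the calls: active = inhibition of at least 40%; inactive = the rest.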", "data": [{"assay": "growth inhibition of tim10-1 ts yeast – luminescence, uHTS, primary screen (AID 463190);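 note: mutant grown at 25 °C; 0% = DMSO wells with yeast and 100% = wells holding no yeast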", "details": "S. cerevisiae tim10-1 ts strain growth, BacTiter-Glo, 24 h; at 20 µM; hits give high values", "values": [{"smiles": "CCOc1ccc(C2/C(=C(/O)c3ccc4c(c3)CC(C)O4)C(=O)C(=O)N2CCCn2ccnc2)cc1", "note": "(stereo not drawn)", "inhibition": "-3.88%"}, {"smiles": "CCOC(=O)C1(C(F)(F)F)N=C(N(C)C)OC(N(C)C)=N1", "inhibition": "0.707%"}, {"smiles": "O=C(O)c1n[nH]nc1-c1ccccc1", "inhibition": "-4.76%"}, {"smiles": "CN(C)CCCO/N=C(\\c1ccccc1)c1ccncc1", "inhibition": "-3.73%"}, {"smiles": "Cc1cccc(C(=O)OC(C)C(=O)NC2CCCc3ccccc32)c1O", "note": "(stereo not drawn)", "inhibition": "14.7%"}, {"smiles": "CC(C)(C)C(=O)/C(C#N)=C/c1ccc(O)cc1", "inhibition": "8.78%"}, {"smiles": "O=C(O)C1C2C=CC(O2)C1C(=O)NCCc1cccc(Cl)c1", "note": "(stereo not drawn)", "inhibition": "-10.4%"}, {"smiles": "CCn1c(COc2c(C)cccc2C)nnc1SCc1nc2ccccc2c(=O)[nH]1", "inhibition": "40.2% (active)"}, {"smiles": "COc1ccccc1-n1ccnc1SCC(=O)NC(C)(C)C", "inhibition": "4.37%"}, {"smiles": "O=C(NCc1ccc2c(c1)OCO2)C(=O)NCC1OCCN1S(=O)(=O)c1ccc(F)cc1", "note": "(stereo not drawn)", "inhibition": "-2.49%"}, {"smiles": "Cn1cnc(S(=O)(=O)Nc2ccc3c(c2)OCCO3)c1", "inhibition": "-19.7%"}, {"smiles": "O=C(N/N=C\\c1cccc(Br)c1)c1ccccc1-n1cccc1", "inhibition": "57.6% (active)"}, {"smiles": "Cc1ccc(NC(=O)COC(=O)CCc2nc3ccccc3n2-c2ccccc2)c(C)c1", "inhibition": "10.3%"}, {"smiles": "COc1ccc(-c2c(C#Cc3ccsc3)c3cc(-c4ccc(CN5CCOCC5)cc4)ccc3n2C)cc1", "inhibition": "15.1%"}, {"smiles": "NS(=O)(=O)c1ccc(NC(=S)NC(=O)c2cccc(Br)c2)cc1", "inhibition": "23.9%"}, {"smiles": "O=C(CC1N=C2c3ccccc3N=C(SCc3ccccc3Cl)N2C1=O)NCc1ccco1", "note": "(stereo not drawn)", "inhibition": "24.8%"}, {"smiles": "O=C(Nc1nnc(SCc2c(Cl)cccc2Cl)s1)c1cccc([N+](=O)[O-])c1", "inhibition": "-2.85%"}, {"smiles": "COc1ccc(-c2cnc(SCCNC(=O)c3ccc4c(c3)OCO4)[nH]2)cc1", "inhibition": "-13.2%"}, {"smiles": "CCCCNC(=O)Cn1nc(C)c(S(=O)(=O)N2CCOCC2)c1C", "inhibition": "-10.1%"}, {"smiles": "COc1ccc(C(C)=O)cc1COc1ccc(Cl)c(C)c1", "inhibition": "3.35%"}, {"smiles": "COc1ccc(/C(N)=N/OC(=O)Oc2ccccc2)cc1", "inhibition": "5.03%"}, {"smiles": "CCn1c(SCC(=O)Nc2cc(C)c(Cl)cc2OC)nnc1-c1ccco1", "inhibition": "14%"}, {"smiles": "N/C(=N\\OC(=O)CCC1CCCCC1)c1ccccn1", "inhibition": "47.6% (active)"}, {"smiles": "COC(=O)c1ccccc1NC(=O)Cc1ccccc1OC", "inhibition": "10.2%"}, {"smiles": "Cn1c(C(=O)N2CCCC(C(=O)NCc3ccccc3)C2)cc2sccc21", "note": "(stereo not drawn)", "inhibition": "-2.21%"}, {"smiles": "CN(Cc1c(F)cccc1Cl)C(=O)CNC(=O)c1ccc2c(c1)OCO2", "inhibition": "7.42%"}, {"smiles": "Cn1c(-c2sc3cc(C(F)(F)F)cnc3c2-c2ccccc2)n[nH]c1=S", "inhibition": "18.5%"}, {"smiles": "O=S(=O)(/N=C(/Nc1ccccn1)c1ccccc1)c1ccc(Cl)cc1", "inhibition": "20.8%"}, {"smiles": "CSc1nnc(NC(=O)c2nc(S(=O)(=O)Cc3ccc(C)cc3)ncc2Cl)s1", "inhibition": "41% (active)"}, {"smiles": "Cc1ccc(C(=O)CCC(=O)N(C)CC(=O)Nc2c(Cl)cccc2Cl)cc1", "inhibition": "97.9% (active)"}, {"smiles": "Cc1ccc(S(=O)(=O)NCC(=O)NNC(=O)c2ccc(Br)cc2)cc1C", "inhibition": "6.99%"}, {"smiles": "COc1ccc(C(=O)Nc2ccc(-n3nncc3C(C)(C)C)cc2)cc1", "inhibition": "44% (active)"}, {"smiles": "COc1ccc(NC(=O)c2ccccc2[N+](=O)[O-])cc1OC", "inhibition": "15.9%"}, {"smiles": "Cc1cccc(OCC(=O)Nc2ccc(NC(=O)c3ccco3)c(C)c2)c1", "inhibition": "1.89%"}, {"smiles": "CC1(C)CCSC(/C=C/c2ccccc2)=N1", "inhibition": "44.4% (active)"}, {"smiles": "CCc1cccc(C)c1NS(=O)(=O)c1c(C)nc2sccn2c1=O", "inhibition": "21.8%"}, {"smiles": "Cc1ncc([N+](=O)[O-])n1CCOC(=O)c1ccc(Br)cc1", "inhibition": "4.67%"}, {"smiles": "OC1CCCN(c2ncnc3c2nnn3Cc2c(F)cccc2Cl)C1", "note": "(stereo not drawn)", "inhibition": "14.9%"}, {"smiles": "CN(c1ccccc1)S(=O)(=O)c1ccc(NC(=O)COc2ccccc2)cc1", "inhibition": "40.2% (active)"}, {"smiles": "CC12COC3(C(=O)Nc4ccc(Cl)cn4)CC1CCC32C", "note": "(stereo not drawn)", "inhibition": "33.3%"}, {"smiles": "O=C(CCc1ccccc1)Nc1ncc([N+](=O)[O-])s1", "inhibition": "45.9% (active)"}, {"smiles": "Cc1[nH][nH]c(=O)c1C(c1ccc(-c2ccc(Cl)cc2)o1)c1c(C)[nH][nH]c1=O", "inhibition": "67.1% (active)"}, {"smiles": "O=C(c1ccc(F)cc1)n1c(=S)nc2ccccn21", "inhibition": "26.9%"}, {"smiles": "OCc1nc(CO)n(Cc2ccccc2)n1", "inhibition": "4.38%"}, {"smiles": "COC(=O)c1ccc(NC(=O)c2ccccc2NS(=O)(=O)c2ccccc2)cc1", "inhibition": "40.3% (active)"}, {"smiles": "Cc1onc(-c2ccccc2)c1C(=O)Nc1ccccc1C#N", "inhibition": "25%"}, {"smiles": "COc1ccc(C(=O)CN2C(=O)NC3(CCc4ccccc43)C2=O)c(OC)c1", "note": "(stereo not drawn)", "inhibition": "-9.01%"}, {"smiles": "CCOC(=O)N1CCC(N2Cc3cccc(C(=O)Nc4c(C)cccc4CC)c3C2=O)CC1", "inhibition": "51% (active)"}, {"smiles": "Cn1c2ccccc2c2c(C(=O)N3CCN(c4ccc(F)cc4)CC3)cn(C3CCCC3)c(=O)c21", "inhibition": "36.7%"}, {"smiles": "COCCN(C(=O)C(C)C)c1nnc(-c2ccc(C(C)(C)C)cc2)s1", "inhibition": "38.1%"}, {"smiles": "Cc1ccc(OC(=O)CCC(=O)Nc2ccc(Br)cc2)cc1", "inhibition": "0.584%"}, {"smiles": "CC(=O)NCCC(=O)Nc1nc(-c2ccc3c(c2)OCCO3)cs1", "inhibition": "4.76%"}, {"smiles": "COc1cccc(CN(C)CC2CCCN(CCc3ccc(Cl)cc3)C2)c1OC", "note": "(stereo not drawn)", "inhibition": "-21.5%"}, {"smiles": "CCC(C)c1ccccc1NC(=O)CN(C)CC(=O)Nc1ccccc1SC", "note": "(stereo not drawn)", "inhibition": "11.9%"}, {"smiles": "O=C(CCC1CCCCC1)Nc1cc(C(F)(F)F)ccc1N1CCOCC1", "inhibition": "27.5%"}, {"smiles": "CN1CCN(c2ccccc2NC(=O)COc2ccc(C3CCCCC3)cc2)CC1", "inhibition": "42.9% (active)"}, {"smiles": "CCNC(=S)Nc1ccc(OC(F)(F)F)cc1", "inhibition": "14.5%"}, {"smiles": "Cc1cc(SCc2c(F)cccc2Cl)nc(=O)[nH]1", "inhibition": "6.52%"}, {"smiles": "Cc1ccc(C)c(N2CCN(C(=O)CCCCn3c(=O)[nH]c4ccccc4c3=O)CC2)c1", "inhibition": "40.7% (active)"}, {"smiles": "CN(C(=O)CC1C(=O)NCCN1Cc1ccc2ccccc2c1)C1CCOCC1", "note": "(stereo not drawn)", "inhibition": "29.6%"}, {"smiles": "C=C(C)c1cccc(C(C)(C)NC(=O)NCCN(CC)CC)c1", "inhibition": "15.8%"}, {"smiles": "Cc1ccc(C)c(N2CCN(C(=O)CCc3nc4ccccc4[nH]3)CC2)c1", "inhibition": "22.3%"}, {"smiles": "COc1nc(NCc2ccc(Cl)cc2)nc(OC)n1", "inhibition": "6.89%"}, {"smiles": "COc1ccc(N2CCN(C(CNS(=O)(=O)c3ccc(C)cc3)c3ccccc3)CC2)cc1", "note": "(stereo not drawn)", "inhibition": "4.98%"}, {"smiles": "COc1c(C)c2c(c(O)c1C/C=C(\\C)CCC(=O)O)C(=O)OC2", "inhibition": "4.45%"}, {"smiles": "S=c1[nH]nc(COc2ccccc2)n1-c1ccccc1", "inhibition": "21.4%"}, {"smiles": "O=C1Nc2ccc(Br)cc2/C1=N/N=C/C1=C(N2CCOCC2)C(=C\\c2ccccc2)/CC1", "inhibition": "45.5% (active)"}, {"smiles": "S=C(NCCc1ccccc1)Nc1ccccc1", "inhibition": "19.1%"}, {"smiles": "CCn1cc(CNC(=O)c2cc([N+](=O)[O-])c(C)c([N+](=O)[O-])c2)cn1", "inhibition": "14.3%"}, {"smiles": "Cc1ccc(NC(=O)Cc2nc(COC(=O)C(C)NS(=O)(=O)c3ccc(C)cc3)cs2)cc1", "note": "(stereo not drawn)", "inhibition": "15.7%"}, {"smiles": "CCc1ccc(S(=O)(=O)Nc2ccc(C)c(NS(C)(=O)=O)c2)cc1", "inhibition": "-0.664%"}, {"smiles": "C/C(=N\\Nc1ccc([N+](=O)[O-])cc1)c1ccc(-n2nncc2C(C)(C)C)cc1", "inhibition": "-1.51%"}, {"smiles": "CN1CCN(c2cc(=O)n(-c3ccc(Cl)cc3)c(=O)[nH]2)CC1", "inhibition": "-20.5%"}, {"smiles": "CCOC(=O)C1CCN(C(=O)C2CCCN(S(=O)(=O)c3ccc(OC)c(Cl)c3)C2)CC1", "note": "(stereo not drawn)", "inhibition": "-9.18%"}, {"smiles": "Cc1cnc(CN(C)C(=O)CC2C(=O)NCCN2Cc2cccc(F)c2F)[nH]1", "note": "(stereo not drawn)", "inhibition": "0.623%"}, {"smiles": "CC1CCN(CC(=O)c2c[nH]c3ccccc23)CC1", "inhibition": "16%"}, {"smiles": "CCC(NC(=O)c1ccccc1NC(=O)c1ccccc1)C(=O)NNC(=O)CSc1nc2ccccc2o1", "note": "(stereo not drawn)", "inhibition": "11%"}, {"smiles": "COc1ccc(NC(=O)CCNC(=O)Cn2cnc3sc4c(c3c2=O)CCCC4)cc1OC", "inhibition": "-10.3%"}, {"smiles": "CCc1nc2ccc(C(=O)N3CCN(c4cccc(Cl)c4)CC3)cc2nc1CC", "inhibition": "52.2% (active)"}, {"smiles": "CCOC(=O)c1c(C)oc2cc(Sc3ccccc3)c(O)c(O)c12", "inhibition": "34.3%"}, {"smiles": "CCSc1ncnc2c(C#N)c3n(c12)CCCCC3", "inhibition": "-13.6%"}, {"smiles": "Cc1cc(C)n(Cc2cnc(N3CCOCC3)s2)n1", "inhibition": "10.6%"}, {"smiles": "COc1ccc(CCNc2nc(C)cc(C)n2)cc1OC", "inhibition": "-4.02%"}, {"smiles": "CC1=C(C(N)=O)C(c2ccc(Br)cc2)n2ncnc2N1", "note": "(stereo not drawn)", "inhibition": "10.7%"}, {"smiles": "CCCc1[nH]nc2c1C(c1ccc(Br)s1)C(C#N)=C(N)O2", "note": "(stereo not drawn)", "inhibition": "83% (active)"}, {"smiles": "CN(C)CCCCCN(C)Cc1cc2ccccc2o1", "inhibition": "18.5%"}, {"smiles": "Cc1ccc(Cl)c(NC(=O)CN2CCN(C=O)CC2)c1", "inhibition": "-10.1%"}, {"smiles": "COC(=O)[C@H](C(C)C)n1c(C)c(C(C)=O)c(C(C)=O)c1C", "inhibition": "0.67%"}, {"smiles": "CC(C)Sc1nnc([C@H](Cc2ccccc2)NC(=O)OC(C)(C)C)o1", "inhibition": "15.3%"}, {"smiles": "CCN1CCN(c2ccc(NC(=O)c3cnccn3)cc2)CC1", "inhibition": "4.72%"}, {"smiles": "COc1ccccc1N1CCN(C(=O)c2cc(=O)c3cc(C)cc(C)c3o2)CC1", "inhibition": "45.3% (active)"}, {"smiles": "Cc1cccc(NC(=O)C2CCCN(C(=O)Nc3ccc(F)cc3)C2)c1C", "note": "(stereo not drawn)", "inhibition": "-25.6%"}, {"smiles": "Cc1ccc(C(=O)COc2cccc(NC(=O)c3ccco3)c2)cc1", "inhibition": "40.3% (active)"}]}]}
